# The supplement of paper PMC3545927
# Some of the results follow. No count for the full screen is at hand.
# Biological target: furin, P09958
# Test: furin cleavage Z-score vs untreated control; higher = more cleavage, active = 3.5 or more, inactive = 1 or less, 8 variable residues between constant flanks
# Procedure, shortened: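 Furin cleavage was scored on 8-mer peptides joined to a cDNA oligonucleotide and bound to magnetic beads at the N-terminus. Digestion with purified furin (1:10 enzyme:substrate, 0.01 ml, 50 mM HEPES pH 7.5, CaCl2, NaCl) lasted 7.5, 15 or 30 min. Freed DNA was tagged with adapters by PCR, sequenced and counted; the cleavage Z-score is the lowess-adjusted log count versus furin-free reactions, scaled by median absolute deviation.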
# furin, P09958, sequence (P09958 whole entry): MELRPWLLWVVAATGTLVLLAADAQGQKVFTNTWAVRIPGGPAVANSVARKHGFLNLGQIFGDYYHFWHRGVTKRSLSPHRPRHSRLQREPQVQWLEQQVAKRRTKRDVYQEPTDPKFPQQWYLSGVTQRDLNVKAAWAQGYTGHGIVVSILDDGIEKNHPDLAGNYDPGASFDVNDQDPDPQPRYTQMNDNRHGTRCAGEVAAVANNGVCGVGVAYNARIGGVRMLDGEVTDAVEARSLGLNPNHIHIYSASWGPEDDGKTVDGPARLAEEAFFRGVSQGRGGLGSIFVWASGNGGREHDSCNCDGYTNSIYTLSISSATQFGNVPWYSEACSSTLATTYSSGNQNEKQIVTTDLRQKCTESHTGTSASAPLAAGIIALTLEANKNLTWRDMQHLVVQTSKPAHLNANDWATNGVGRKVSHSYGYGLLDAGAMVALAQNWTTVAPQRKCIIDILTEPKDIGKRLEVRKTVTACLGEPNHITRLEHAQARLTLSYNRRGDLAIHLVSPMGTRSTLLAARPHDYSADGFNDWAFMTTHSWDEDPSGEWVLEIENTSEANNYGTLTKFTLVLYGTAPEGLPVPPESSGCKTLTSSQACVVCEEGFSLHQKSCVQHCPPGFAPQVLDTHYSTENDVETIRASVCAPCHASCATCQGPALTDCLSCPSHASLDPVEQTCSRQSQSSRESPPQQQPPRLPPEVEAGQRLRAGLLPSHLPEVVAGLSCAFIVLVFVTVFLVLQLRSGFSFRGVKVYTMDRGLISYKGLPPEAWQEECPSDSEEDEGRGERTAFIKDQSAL
Sequence,furin cleavage Z-score (7.5 min),furin cleavage Z-score (15 min),furin cleavage Z-score (30 min)
CAMEECSQHIAGNASASA [HC1764],-0.598 (inactive),0.0833 (inactive),0.396 (inactive)
CAMRSPVFTDAGNASASA [HC763],0.639 (inactive),-0.615 (inactive),-0.411 (inactive)
CAFDVVCCSMAGNASASA [HC2107],-0.364 (inactive),0.607 (inactive),-0.057 (inactive)
CAGERPSGMFAGNASASA [HC913],1.14,-1.35 (inactive),-0.577 (inactive)
CATTPCSLSWAGNASASA [HC1885],1.37,1.04,0.14 (inactive)
CARGRRQKQNAGNASASA [FS-2418],0.749 (inactive),0.513 (inactive),0.917 (inactive)
CARPIRSRRAAGNASASA [FS-1563],11.5 (active),11.2 (active),9.54 (active)
CARGRRSRRAAGNASASA [FS-1062],5.6 (active),4.73 (active),4.94 (active)
CARGRRGMKDAGNASASA [FS-2394],0.884 (inactive),1.5,2.14
CARGRRSHDPAGNASASA [FS-2674],0.899 (inactive),3.42,3.55 (active)
CARGRRQPIPAGNASASA [HC190],0.155 (inactive),-0.409 (inactive),-0.134 (inactive)
CACPAGHAVGAGNASASA [HC746],-0.805 (inactive),-1.77 (inactive),0.00889 (inactive)
CAPLGNWFGCAGNASASA [HC433],1.65,0.567 (inactive),1.54
CAVKSRLKRLAGNASASA [FS-890],9.42 (active),12 (active),9.55 (active)
CAHSSRLKRLAGNASASA [FS-1011],6.44 (active),7.96 (active),7.66 (active)
CAIKSLTERLAGNASASA [HC1497],-0.222 (inactive),-0.416 (inactive),-0.246 (inactive)
CADGMEECSQAGNASASA [HC1816],-0.375 (inactive),0.927 (inactive),0.477 (inactive)
CAMSECSQHLAGNASASA [HC1697],0.222 (inactive),0.351 (inactive),1.22
CAMEECSCHLAGNASASA [HC1740],0.898 (inactive),-0.945 (inactive),0.106 (inactive)
CALDSFDPLVAGNASASA [HC1287],0.861 (inactive),0.184 (inactive),1.88
CALEGEPGDPAGNASASA [HC1356],-0.565 (inactive),0.288 (inactive),0.927 (inactive)
CAKMRRKKRFAGNASASA [FS-1459],7.33 (active),9.76 (active),8.97 (active)
CALNEIKKRFAGNASASA [FS-352],0.841 (inactive),-1.42 (inactive),-0.561 (inactive)

Sequence,furin cleavage Z-score (7.5 min),furin cleavage Z-score (15 min),furin cleavage Z-score (30 min)
CAGSIRKKRFAGNASASA [FS-1457],6.25 (active),7.01 (active),6.64 (active)
CAYKRYISWCAGNASASA [HC578],0.0156 (inactive),0.474 (inactive),1.13
CANLKCPCQVAGNASASA [HC1215],-0.928 (inactive),-0.942 (inactive),-0.8 (inactive)
CASSTRSKRSAGNASASA [FS-874],11.9 (active),11.3 (active),10 (active)
CASQFRSKRSAGNASASA [FS-1085],9.98 (active),9.45 (active),7.11 (active)
CASQQRQYRSAGNASASA [FS-564],2.45,5.55 (active),5.41 (active)
CAMSTWSKRSAGNASASA [FS-464],0.45 (inactive),1.32,1.43
CAFWVRSKRSAGNASASA [FS-590],9.47 (active),8.07 (active),7.6 (active)
CAASLAGTHGAGNASASA [HC539],0.00941 (inactive),3.06,1.2
CADTPCSAHLAGNASASA [HC2471],-1.99 (inactive),-1.52 (inactive),-0.796 (inactive)
CALLLTTTQWAGNASASA [HC493],-0.815 (inactive),-0.0284 (inactive),0.00617 (inactive)
CATTPCSGSIAGNASASA [HC1924],-0.658 (inactive),-0.276 (inactive),-1.61 (inactive)
CAEVPCHMPSAGNASASA [HC2366],0.437 (inactive),1.57,0.743 (inactive)
CAPSLKATCTAGNASASA [HC1265],0.563 (inactive),1.42,0.215 (inactive)
CATGPCTPLPAGNASASA [HC1194],-0.592 (inactive),-0.46 (inactive),0.602 (inactive)
CADIINGLPVAGNASASA [HC658],-0.191 (inactive),-0.925 (inactive),-0.966 (inactive)
CAMEECSHHLAGNASASA [HC1735],0.695 (inactive),-0.107 (inactive),-0.123 (inactive)
CASKERSKRSAGNASASA [FS-1568],12.6 (active),10.6 (active),9.24 (active)
CAELNRSKRSAGNASASA [FS-927],10.6 (active),9.86 (active),8.24 (active)
CASSARNKRSAGNASASA [FS-94],11.8 (active),11.6 (active),8.13 (active)
CAEKERSKRSAGNASASA [FS-1626],9.14 (active),7.38 (active),7.92 (active)
CAELNRSKKDAGNASASA [FS-232],0.785 (inactive),0.28 (inactive),0.715 (inactive)
